Test results published in PubChem BioAssay.
Results with a measured potency or affinity are listed apart. Records with an inconclusive call do not appear. The source made the active and inactive calls. Unless noted, the rule behind the calls is not given here.

Columns and labels:
[1] = cytotoxicity in PAX8-dependent RMG-1 cells, dose response, cell-based, cherry-pick (AID 687029;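 active = signal drop whose fitted half-maximal concentration is at most twice the top valid dose, in every test run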;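 note: cells exposed to compound for 96 hours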)
[2] = cytotoxicity in IOSE-T80 ovarian epithelial cells, dose response, selectivity assay for PAX8 inhibitor project, cell-based, cherry-pick (AID 687032;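 active = fitted half-maximal concentration for viability loss no higher than twice the top valid dose, in every repeat run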;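 note: cells exposed to compound for 96 h before reading; 0% = neutral control wells and -100% = 2 µM mitoxantrone kill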)
[3] = inhibitors of CMV-promoter luciferase reporter, dose response, counter-screen for Pax8 inhibitor project, cell-based, HEK293, luminescence, dry powder (AID 743020;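 active = signal-lowering compounds whose fitted half-maximal concentration is at or below twice the top tested dose in every run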;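 note: HEK293 cells stably expressing the CMV luciferase reporter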)
[4] = non-specific cell cytotoxicity, dose response, cytotoxicity control for PAX8 inhibitor project, plate reader, dry powder samples (AID 743021)
[5] = IGROV1 ovarian cancer cell cytotoxicity, dose response, PAX8 inhibitor project, plate reader, dry powder samples (AID 743043);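 note: more negative means fewer viable cells or more cytotoxicity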
[6] = NIH:OVCAR-3 ovarian cancer cell cytotoxicity, dose response, PAX8 inhibitor project, plate reader, dry powder samples (AID 743044); details: max activity: at 35 µM, hits give low values unless noted
[7] = IOSE-T80 ovarian epithelial cell cytotoxicity, dose response, cytotoxicity control for PAX8 inhibitor project, plate reader, dry powder samples (AID 743045);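 note: 0% = neutral control median and -100% = positive control median; more negative values mean more cell killing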
[8] = A2780 ovarian cancer cell cytotoxicity, dose response, cytotoxicity control, plate reader, dry powder samples (AID 743046);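 note: 0% = neutral control wells and -100% = cytotoxic reference compound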
[9] = cytotoxicity in OVCAR8 ovarian cancer cells, dose response, PAX8 project, cell-based, plate reader, dry powder samples (AID 743197)

O=C(c1ccc(F)cc1)N1C[C@@H]2N[C@H](C1)C2c1ccc(-c2ccc(F)cc2)cc1 (some centres not stated)
inactive: outcome [1] | outcome [2] | outcome [3] | outcome [4] | outcome [5] | max activity [6] -17.2% [at 4.2 µM, hits give low values] | outcome [7] | outcome [8] | outcome [9]

C[C@@H]1CCCCO[C@H](CN(C)C(=O)NC2CCCCC2)[C@@H](C)CN([C@@H](C)CO)C(=O)c2cc(NC(=O)Nc3ccc(C(F)(F)F)cc3)ccc2O1
inactive: outcome [1] | outcome [2] | outcome [3] | outcome [4] | outcome [5] | max activity [6] 18.6% [at 2.1 µM, hits give low values] | outcome [7] | outcome [8] | outcome [9]

O=C(C[C@@H]1CC[C@@H]2[C@H](COC[C@H](O)CN2S(=O)(=O)c2cccc(Cl)c2)O1)Nc1ccc(-c2ccccc2)cc1
inactive: outcome [1] | outcome [2] | outcome [3] | outcome [4] | outcome [5] | max activity [6] -18.5% | outcome [7] | outcome [8] | outcome [9]

C[C@H]1CCCCO[C@@H](CN(C)Cc2ccc(C(F)(F)F)cc2)[C@@H](C)CN([C@@H](C)CO)C(=O)c2cc(NS(=O)(=O)c3cccs3)ccc2O1
inactive: outcome [1] | outcome [2] | outcome [3] | outcome [4] | outcome [5] | max activity [6] -8.06% [at 4.2 µM, hits give low values] | outcome [7] | outcome [8] | outcome [9]

C[C@@H]1CCCCO[C@@H](CN(C)C(=O)C2CCCCC2)[C@H](C)CN([C@@H](C)CO)C(=O)c2cc(NS(=O)(=O)c3ccc(Cl)cc3)ccc2O1
inactive: outcome [1] | outcome [2] | outcome [3] | outcome [4] | outcome [5] | max activity [6] -23.1% | outcome [7] | outcome [8] | outcome [9]

COc1ccc(S(=O)(=O)Nc2ccc3c(c2)CC(=O)N([C@H](C)CO)C[C@H](C)[C@@H](CN(C)Cc2ccc(-c4ccccc4)cc2)O3)cc1
inactive: outcome [1] | outcome [2] | outcome [3] | outcome [4] | outcome [5] | max activity [6] 36.7% [at 2.1 µM, hits give low values] | outcome [7] | outcome [8] | outcome [9]

C[C@@H]1CN([C@H](C)CO)C(=O)Cc2cc(NC(=O)Nc3ccc(F)cc3)ccc2O[C@@H]1CN(C)Cc1ccc(Cl)c(Cl)c1
inactive: outcome [1] | outcome [2] | outcome [3] | outcome [4] | outcome [5] | max activity [6] 27.5% | outcome [7] | outcome [8] | outcome [9]

CNC[C@@H]1Oc2cc(C#CC3CCCCC3)ccc2S(=O)(=O)N([C@@H](C)CO)C[C@@H]1C
inactive: outcome [1] | outcome [2] | outcome [3] | outcome [4] | outcome [5] | max activity [6] 17.9% [at 0.26 µM, hits give low values] | outcome [7] | outcome [8] | outcome [9]

C[C@@H]1CN([C@@H](C)CO)S(=O)(=O)c2ccc(C#Cc3ccccc3F)cc2O[C@H]1CN(C)CC1CCOCC1
inactive: outcome [1] | outcome [2] | outcome [3] | outcome [4] | outcome [5] | max activity [6] -11.1% [at 8 µM, hits give low values] | outcome [7] | outcome [8] | outcome [9]

Cc1ccc(S(=O)(=O)N(C)C[C@H]2Oc3ccc(NC(=O)Nc4ccc(C(F)(F)F)cc4)cc3CC(=O)N([C@H](C)CO)C[C@@H]2C)cc1
inactive: outcome [1] | outcome [2] | outcome [3] | outcome [4] | outcome [5] | max activity [6] 49.2% [at 16 µM, hits give low values] | outcome [7] | outcome [8] | outcome [9]

O=C(C[C@H]1CC[C@H]2[C@@H](COC[C@@H](O)CN2Cc2ccc(F)cc2)O1)NCc1ccccc1Cl
inactive: outcome [1] | outcome [2] | outcome [3] | outcome [4] | outcome [5] | max activity [6] -7.1% | outcome [7] | outcome [8] | outcome [9]

C[C@@H]1CN([C@@H](C)CO)C(=O)c2cc(NS(=O)(=O)c3ccccc3)ccc2O[C@@H](C)CCCCO[C@@H]1CN(C)Cc1ccc(C(F)(F)F)cc1
inactive: outcome [1] | outcome [2] | outcome [3] | outcome [4] | outcome [5] | max activity [6] -5.59% | outcome [7] | outcome [8] | outcome [9]

C[C@@H]1CCCCO[C@@H](CN(C)Cc2ccccc2)[C@@H](C)CN([C@H](C)CO)C(=O)c2cc(NC(=O)Nc3ccc(C(F)(F)F)cc3)ccc2O1
inactive: outcome [1] | outcome [2] | outcome [3] | outcome [4] | outcome [5] | max activity [6] -13.2% | outcome [7] | outcome [8] | outcome [9]

O=C(C[C@H]1CC[C@H]2[C@@H](COC[C@@H](O)CN2S(=O)(=O)c2ccccc2Cl)O1)N1CCC(Cc2ccccc2)CC1
inactive: outcome [1] | outcome [2] | outcome [3] | outcome [4] | outcome [5] | max activity [6] 32.6% [at 1 µM, hits give low values] | outcome [7] | outcome [8] | outcome [9]

C[C@@H]1CN([C@@H](C)CO)C(=O)c2cc(NC(=O)NC3CCCCC3)ccc2O[C@@H](C)CCCCO[C@H]1CN(C)Cc1ccc(C(F)(F)F)cc1
inactive: outcome [1] | outcome [2] | outcome [3] | outcome [4] | outcome [5] | max activity [6] -25.9% | outcome [7] | outcome [8] | outcome [9]

C[C@@H]1CCCCO[C@H](CN(C)C(=O)Nc2ccc(C(F)(F)F)cc2)[C@H](C)CN([C@@H](C)CO)C(=O)c2cc(NS(=O)(=O)c3ccc(Cl)cc3)ccc2O1
inactive: outcome [1] | outcome [2] | outcome [3] | outcome [4] | outcome [5] | max activity [6] -7.31% | outcome [7] | outcome [8] | outcome [9]

C[C@@H]1CN([C@H](C)CO)C(=O)Cc2cc(NS(=O)(=O)c3ccccc3)ccc2O[C@@H]1CN(C)S(=O)(=O)c1ccc(Cl)cc1
inactive: outcome [1] | outcome [2] | outcome [3] | outcome [4] | outcome [5] | max activity [6] 47.5% | outcome [7] | outcome [8] | outcome [9]

C[C@@H]1CCCCO[C@@H](CN(C)CC2CCCCC2)[C@@H](C)CN([C@@H](C)CO)C(=O)c2cc(NC(=O)Nc3ccc(C(F)(F)F)cc3)ccc2O1
inactive: outcome [1] | outcome [2] | outcome [3] | outcome [4] | outcome [5] | max activity [6] 17.1% [at 0.5 µM, hits give low values] | outcome [7] | outcome [8] | outcome [9]

C[C@H]1CCCCO[C@@H](CN(C)C(=O)NC2CCCCC2)[C@@H](C)CN([C@@H](C)CO)C(=O)c2cc(NC(=O)Nc3ccc(C(F)(F)F)cc3)ccc2O1
inactive: outcome [1] | outcome [2] | outcome [3] | outcome [4] | outcome [5] | max activity [6] 10.8% [at 2.1 µM, hits give low values] | outcome [7] | outcome [8] | outcome [9]

C[C@@H]1CN([C@@H](C)CO)C(=O)Cc2cc(NS(=O)(=O)c3ccc(F)cc3)ccc2O[C@H]1CN(C)Cc1ccc(Oc2ccccc2)cc1
inactive: outcome [1] | outcome [2] | outcome [3] | outcome [4] | outcome [5] | max activity [6] -22.3% [at 4.2 µM, hits give low values] | outcome [7] | outcome [8] | outcome [9]

C[C@@H]1CN([C@@H](C)CO)C(=O)Cc2cc(NC(=O)Nc3ccc(C(F)(F)F)cc3)ccc2O[C@H]1CN(C)Cc1ccc(Cl)c(Cl)c1
inactive: outcome [1] | outcome [2] | outcome [3] | outcome [4] | outcome [5] | max activity [6] 9.21% [at 0.26 µM, hits give low values] | outcome [7] | outcome [8] | outcome [9]

CC(C)CC#Cc1ccc2c(c1)O[C@@H](CN(C)Cc1ccncc1)[C@H](C)CN([C@@H](C)CO)S2(=O)=O
inactive: outcome [1] | outcome [2] | outcome [3] | outcome [4] | outcome [5] | max activity [6] 11.2% [at 4.2 µM, hits give low values] | outcome [7] | outcome [8] | outcome [9]

C[C@H]1CCCCO[C@H](CN(C)S(=O)(=O)c2ccc(Cl)cc2)[C@@H](C)CN([C@@H](C)CO)C(=O)c2cc(NS(=O)(=O)c3ccc(Cl)cc3)ccc2O1
inactive: outcome [1] | outcome [2] | outcome [3] | outcome [4] | outcome [5] | max activity [6] -21.5% | outcome [7] | outcome [8] | outcome [9]

C[C@@H]1CCCCO[C@@H](CN(C)C(=O)Nc2ccccc2)[C@H](C)CN([C@H](C)CO)C(=O)c2cc(NC(=O)Nc3ccc(C(F)(F)F)cc3)ccc2O1
inactive: outcome [1] | outcome [2] | activity change, negative = inhibition [3] 5.92% [at 8 µM] | outcome [4] | outcome [5] | max activity [6] 33.8% [at 16 µM, hits give low values] | outcome [7] | outcome [8] | outcome [9]

C[C@@H]1CN([C@@H](C)CO)C(=O)c2cc(NS(=O)(=O)c3ccc(F)cc3)ccc2O[C@@H](C)CCCCO[C@H]1CN(C)Cc1ccc(C(F)(F)F)cc1
inactive: outcome [1] | outcome [2] | outcome [3] | outcome [4] | outcome [5] | max activity [6] -20.3% [at 0.26 µM, hits give low values] | outcome [7] | outcome [8] | outcome [9]

C[C@H](CO)N1C[C@H](C)[C@@H](CN(C)CC2CCCCC2)Oc2ccc(NC(=O)Nc3ccc4c(c3)OCO4)cc2CC1=O
inactive: outcome [1] | outcome [2] | outcome [3] | outcome [4] | outcome [5] | max activity [6] 15.5% [at 1 µM, hits give low values] | outcome [7] | outcome [8] | outcome [9]

COc1ccc(NC(=O)Nc2ccc3c(c2)C(=O)N([C@@H](C)CO)C[C@@H](C)[C@@H](CN(C)Cc2ccc(C(F)(F)F)cc2)OCCCC[C@@H](C)O3)cc1
inactive: outcome [1] | outcome [2] | outcome [3] | outcome [4] | outcome [5] | max activity [6] -11.3% | outcome [7] | outcome [8] | outcome [9]

C[C@H](CO)N1C[C@H](C)[C@H](CN(C)C(=O)Nc2ccc(-c3cccs3)cc2)OCc2cnnn2CCCC1=O
inactive: outcome [1] | outcome [2] | outcome [3] | outcome [4] | outcome [5] | max activity [6] -11.7% | outcome [7] | outcome [8] | outcome [9]
